This excerpt belongs to a sample that is enriched for hits.
HT1080NT lethal: qHTS for induction of synthetic lethality in tumor cells producing 2HG: qHTS for the HT-1080-NT fibrosarcoma cell line. HT-1080-NT fibrosarcoma viability, CellTiter-Glo ATP luminescence, 48 h. Potency, µM (top dose mostly 46.1 µM), for inactives: at the top dose activity, negative = less viability, most hits filed as cytotoxic. actives 1.6% (n = 360,000);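 further: NT is the 2HG producing partner of a matched IDH1 knockdown line; potency means the concentration at half of the fitted maximal effect; 0% = DMSO-treated cells and -100% = media-only wells without cells; nearly all actives have a fitted effect of over 55% in size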
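750 cells/well, RPMI + 5% FBS; 2 h settle, compound pin-transfer, 48 h at 37 degrees C. CellTiter-Glo 10 min RT, luminescence. Normalized to DMSO and media-only wells.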
TDP1 cell noCPT: qHTS for Inhibitors of human tyrosyl-DNA phosphodiesterase 1 (TDP1): qHTS in cells in absence of CPT; DT40 Tdp1-/- hTDP1 cells, no CPT, ATP luminescence, 48 h; Potency, µM (highest dose often 46.2 µM), inactives show top-dose activity change, negative = growth inhibition, usual class: inhibitors; actives 15% (n = 420,000); further: potency means the concentration at half of the fitted maximal effect; nearly all actives have a fitted effect of over 55% in size
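Seeded 400 DT40-hTDP1 cells/well (vehicle DMSO, no 20 nM CPT); pinned compounds; ≥48 hr at 37 °C; CellTiter-Glo luminescence as viability measure.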
IL1B secr inh: qHTS for Inhibitors of Inflammasome Signaling: IL-1-beta AlphaLISA Primary Screen; THP-1 LPS/ATP IL-1B secretion, AlphaLISA, 16 h; hits give low values; activity change, % at 57.5 µM; actives 4.7% (n = 360,000); AID 743279, 2014; in the data active means activity change below about -50%; inconclusive means mostly about -30% to -49%
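THP-1 cells pretreated 1 hr with compounds (up to 57.5 uM final), then stimulated with LPS (250 ng/mL final) plus ATP (1.25 mM final); secreted IL-1B measured by AlphaLISA after 16 hr, decreased signal indicating inhibition.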
DT40 TDP1 CPT: qHTS for Inhibitors of human tyrosyl-DNA phosphodiesterase 1 (TDP1): qHTS in cells in presence of CPT. chicken DT40 Tdp1-/-;hTDP1 cells + 20 nM CPT, ATP luminescence, 48 h. Potency, µM (doses to about 46.2 µM), inactives show at the highest dose activity change, negative = growth inhibition, hits mostly inhibitors. actives 12% (n = 420,000). AID 686979, 2013; further: potency means the concentration at half of the fitted maximal effect; nearly all actives have a fitted effect of over 55% in size
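Cell growth measured by CellTiter-Glo luminescence after a minimum 48 h, 37 C compound exposure with 20 nM CPT in Tdp1-knockout DT40 cells stably expressing hTDP1, seeded 400/well; qHTS titration format.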
HT1080 IDH1KD tx: qHTS for induction of synthetic lethality in tumor cells producing 2HG: qHTS for the HT-1080-IDH1KD cell line | HT-1080 IDH1 knockdown viability, ATP luminescence, 48 h | Potency, µM (doses to about 46.1 µM), for the others: top-dose activity, negative = toxicity, most hits filed as cytotoxic | actives 2% (n = 360,000);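 further: potency means the concentration at half of the fitted maximal effect; 0% = DMSO wells and -100% = cell-free medium wells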
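Using the IDH1-knockdown HT-1080 line run in the same batch and compound series as the NT line, viability after 48 h at 37 °C was determined by CellTiter-Glo luminescence and expressed as % activity.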
12-LOX inh: Primary qHTS assay for inhibitors of human arachidonate 12S-lipoxygenase (ALOX12): Round 2. Potency, µM (series often up to 108 µM), inactives show at the top dose activity change, negative = inhibition, most hits filed as inhibitors. purified 12hLO, xylenol orange hydroperoxide absorbance. AID 1671190, 2021. Polyunsaturated fatty acid lipoxygenase ALOX12 (Homo sapiens), P18054. actives 1.1% (n = 580,000); further: potency means the concentration at half of the fitted maximal effect
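Hydroperoxide product was detected by ferrous iron/xylenol orange as the 573 to 405 nm absorbance ratio. Arachidonic acid at 40 uM (final) was turned over for 30 min at room temperature by 150 nM human 12hLO, pH 7.0 Hepes buffer, after 15 min compound preincubation.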
Starred values were filed as active, the others as inactive; ? = inconclusive; · = not tested or not shown; [ ] = dose if it differs, or a comment. Unless noted, the call rests on the fitted dose curve; in most records, active means well fitted curve in the direction sought with a large enough effect; inconclusive means small, poorly fitted or top-dose-only effect, or another doubt; inactive means no such curve, though single readings can be large; an effect the other way counts as inactive or inconclusive. Unless noted, on the % scale 0 is the no-effect control and ±100 the full control effect.

SMILES	HT1080NT lethal	TDP1 cell noCPT	IL1B secr inh	DT40 TDP1 CPT	HT1080 IDH1KD tx	12-LOX inh
c1ccc(-c2nnc3sc(-c4csc5c4CCCC5)nn23)cc1	-5%	?	-17	21µM*	-5%	?
COc1ccc(-n2c(NC(=O)c3ccco3)c(C#N)c3nc4ccccc4nc32)cc1	-21%	23µM*	4	16µM*	-13%	0%
C[C@H](N)C(=O)N1CCC(n2nccc2NC(=O)c2ccc3c(c2)OCO3)CC1	·	·	·	·	·	49%
COc1ccc(OC)c(S(=O)(=O)N2CCC(C(=O)NCc3ccncc3)CC2)c1	-3%	3%	7	19%	4%	-43%
COc1cc2c(cc1OC)C(COc1ccc(C(C)C)cc1)N(C(=O)c1ccc(S(=O)(=O)N3CCCC3)cc1)CC2 (configuration not stated)	·	21µM*	·	?	·	-9%
Cn1nc(C(=O)N(C2CC2)C2CCCc3ccccc32)c2ccccc2c1=O (configuration not stated)	·	·	·	·	·	8%
CC(=O)N1c2ccc(S(=O)(=O)NCCc3ccc(Cl)cc3)cc2CC1C (configuration not stated)	-23%	?	8	?	-8%	-13%
COc1ccc(-c2cn3c(n2)sc2cc(C(=O)N4CCCCC4)ccc23)cc1	·	21µM*	·	?	·	-24%
O=C1CCc2cc(S(=O)(=O)NCCC(=O)N3CCN(c4cccc(Cl)c4)CC3)ccc2N1	?	10µM*	2	26µM*	?	-10%
COCCNC(=O)C1(C)CCCN(Cc2cc(-c3ccccc3)on2)C1 (configuration not stated)	15%	23µM*	39	13µM*	1%	-25%
COc1cc(NC(=O)CSc2nc(=O)n(CCCN3CCOCC3)c3c2CCC3)cc(OC)c1	3%	-18%	-8	?	-8%	-16%
CCOc1cc2c(C#N)c(N3CCNCC3)nc(N)c2c(N)n1	-13%	-15%	-2	-4%	-15%	0%
O=S(=O)(Nc1ccc2c(c1)nc1n2CCN(Cc2ccccc2)C1)c1ccc(F)cc1	-1%	?	0	26µM*	-1%	-13%
CC1(C(=O)Nc2ccc3c(c2)OCCO3)CCN1C(=O)C1(c2ccccc2)CC1 (configuration not stated)	5%	-27%	1	?	11%	-12%
COCCCn1c(C)cc(C(=O)COC(=O)CCc2nc3ccccc3c(=O)[nH]2)c1C	10%	3%	-76*	19%	-2%	-10%
S=C(NCc1ccco1)Nc1cc(Cl)c(Cl)cc1Cl	?	?	-52*	?	?	?
O=C(Nc1ccccc1)c1ccc(-c2ccc([N+](=O)[O-])cc2)o1	-7%	?	-64*	-24%	1%	?
C1=C(CCNc2nnnn2-c2ccccc2)CCCC1	-19%	?	47	18µM*	-23%	-5%
Cc1ccc(CN2CCN3C(=O)N(C4CCOCC4)C[C@H]3C2)cc1	·	·	·	·	·	28%[176 µM]
O=C(CSc1nnc(-c2ccc(O)cc2)o1)Nc1ccccc1	-11%	-20%	-3	6%	-15%	5%
